Reference: the supplement of paper PMC9023506
Counter-ions that a name gives are not always drawn.

These compounds were tested on Danio rerio larvae (5 dpf) (assay: excitability to 1-s acoustic pulses, difference vs DMSO (percentage points (treated minus DMSO)); higher = more of the behaviour than the DMSO vehicle control). Details: 10 µM; exposure time: 3 h pre-incubation + 3 h imaging.
Method: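 5-dpf wild-type zebrafish larvae were imaged in 96-well plates. They were treated with 190 Tocris FDA-approved drugs at 10 µM (1 µl/ml DMSO) for 3 h before and 3 h during imaging at 28.5 °C, 48 larvae per drug. Automated image analysis gave % time moving and optomotor responses. Values are drug group mean minus DMSO vehicle mean (n=844), in percentage points, for 10 behaviours.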

Row | Compound | excitability to 1-s acoustic pulses
1 | CC(C)[C@H]1CC[C@H](C(=O)N[C@H](Cc2ccccc2)C(=O)O)CC1 [Nateglinide] | 1.64
2 | Cc1nc(Nc2ncc(C(=O)Nc3c(C)cccc3Cl)s2)cc(N2CCN(CCO)CC2)n1 [Dasatinib] | 16.9
3 | CC(=O)Nc1ccc(O)cc1 [Acetaminophen] | -2.54
4 | CN1CCC[C@@H]1Cc1c[nH]c2ccc(CCS(=O)(=O)c3ccccc3)cc12 [Eletriptan hydrobromide] | 3.9
5 | Cc1ccc(N(CC2=NCCN2)c2cccc(O)c2)cc1 [Phentolamine Mesylate] | 15.7
6 | NC(=O)OCC(COC(N)=O)c1ccccc1 [Felbamate] | -4.78
7 | CCCCCOC(=O)Nc1nc(=O)n([C@@H]2O[C@H](C)[C@@H](O)[C@H]2O)cc1F [Capecitabine] | 4.17
8 | CCOc1cc(CC(=O)N[C@@H](CC(C)C)c2ccccc2N2CCCCC2)ccc1C(=O)O [Repaglinide] | 9.31
9 | C[C@H]1C[C@@H]2[C@H]([C@@H](O)C[C@@]3(C)[C@H]2CC[C@]3(O)C(=O)CO)[C@@]2(C)C=CC(=O)C=C12 [Methylprednisolone] | 0.503
10 | Nc1nc(NC2CC2)c2ncn([C@H]3C=C[C@@H](CO)C3)c2n1 [Abacavir hemisulfate] | -1.97
11 | COc1ccc([C@@H]2Sc3ccccc3N(CCN(C)C)C(=O)[C@@H]2OC(C)=O)cc1 [Diltiazem hydrochloride] | 1.38
12 | OCCN1C[C@H](O)[C@@H](O)[C@H](O)[C@H]1CO [Miglitol] | 5.41
13 | Nc1nc2[nH]cc(CCc3ccc(C(=O)N[C@@H](CCC(=O)O)C(=O)O)cc3)c2c(=O)[nH]1 [Pemetrexed] | 2.29
14 | COc1cc(Nc2c(C#N)cnc3cc(OCCCN4CCN(C)CC4)c(OC)cc23)c(Cl)cc1Cl [Bosutinib] | 6.48
15 | CC(=O)O[C@H]1C(=O)[C@@]2(C)[C@H]([C@H](OC(=O)c3ccccc3)[C@]3(O)C[C@H](OC(=O)[C@H](O)[C@@H](NC(=O)c4ccccc4)c4ccccc4)C(C)=C1C3(C)C)[C@]1(OC(C)=O)CO[C@@H]1C[C@@H]2O [Taxol] | -0.779
16 | Cc1ccc(NC(=O)c2ccc(CN3CCN(C)CC3)cc2)cc1Nc1nccc(-c2cccnc2)n1 [Imatinib mesylate] | 12.7
17 | C[C@@H]1C[C@H]2[C@@H]3CCC4=CC(=O)C=C[C@]4(C)[C@@]3(F)[C@@H](O)C[C@]2(C)[C@@]1(O)C(=O)CO [Dexamethasone] | -5.75
18 | N#Cc1ccc2[nH]cc(CCCCN3CCN(c4ccc5oc(C(N)=O)cc5c4)CC3)c2c1 [Vilazodone hydrochloride] | 16.8
19 | COc1ccccc1OCCNCC(O)COc1cccc2[nH]c3ccccc3c12 (stereo not given) [Carvedilol] | 21
20 | CC(=O)S[C@@H]1CC2=CC(=O)CC[C@]2(C)[C@H]2CC[C@@]3(C)[C@@H](CC[C@@]34CCC(=O)O4)[C@H]12 [Spironolactone] | 1.36

Row | Compound | excitability to 1-s acoustic pulses
21 | Nc1cc(N2CCCCC2)nc(N)[n+]1[O-] [Minoxidil] | 1
22 | CC/C(=C(\c1ccccc1)c1ccc(OCCN(C)C)cc1)c1ccccc1 [Tamoxifen citrate] | 4.58
23 | CCCCc1nc(Cl)c(CO)n1Cc1ccc(-c2ccccc2-c2nnn[nH]2)cc1 [Losartan potassium] | 5.58
24 | CNS(=O)(=O)Cc1ccc2[nH]cc(CCN(C)C)c2c1 [Sumatriptan succinate] | -8.18
25 | COCCc1ccc(OCC(O)CNC(C)C)cc1 (stereo not given) [Metoprolol tartrate] | -8.67
26 | C[C@H]1O[C@H](O[C@H]2[C@H](O)[C@@H](O)[C@@H](O[C@H]3[C@H](O)[C@@H](O)C(O)O[C@@H]3CO)O[C@@H]2CO)[C@H](O)[C@@H](O)[C@@H]1N[C@H]1C=C(CO)[C@@H](O)[C@H](O)[C@H]1O (stereo not given in full) [Acarbose] | -4.01
27 | CN(C)CCc1c[nH]c2ccc(Cn3cncn3)cc12 [Rizatriptan benzoate] | -3.58
28 | CCOC(=O)c1ncn2c1CN(C)C(=O)c1cc(F)ccc1-2 [Flumazenil] | 2.56
29 | O=c1n(CCCN2CCN(c3cccc(Cl)c3)CC2)nc2ccccn12 [Trazodone hydrochloride] | 18.6
30 | CN/C(=N\CCSCc1nc[nH]c1C)NC#N [Cimetidine] | -2.12
31 | CCCCC1=NC2(CCCC2)C(=O)N1Cc1ccc(-c2ccccc2-c2nnn[nH]2)cc1 [Irbesartan] | -3.79
32 | COc1cc2nc(N3CCN(C(=O)C4COc5ccccc5O4)CC3)nc(N)c2cc1OC (stereo not given) [Doxazosin mesylate] | 20.8
33 | N#C[C@@H]1C[C@@H]2C[C@@H]2N1C(=O)[C@@H](N)C12CC3CC(CC(O)(C3)C1)C2 [Saxagliptin hydrochloride] | 2.82
34 | Brc1c(NC2=NCCN2)ccc2nccnc12 | 7.01
35 | COc1cc([C@@H]2c3cc4c(cc3[C@@H](O[C@@H]3O[C@@H]5CO[C@@H](C)O[C@H]5[C@H](O)[C@H]3O)[C@H]3COC(=O)[C@H]23)OCO4)cc(OC)c1O [Etoposide] | 9.69
36 | CN1CC[C@@H](NC(=O)Nc2ccc(C#N)cc2)C[C@@H]1c1nc2ccccc2[nH]1 | 7.99
37 | CCOC(=O)[C@H](CCc1ccccc1)N[C@H]1CCc2ccccc2N(CC(=O)O)C1=O [Benazepril hydrochloride] | 0.498
38 | O=C(c1ccc(OCCN2CCCCC2)cc1)c1c(-c2ccc(O)cc2)sc2cc(O)ccc12 [Raloxifene hydrochloride] | 9.93
39 | O=C1CCc2cc(OCCCCc3nnnn3C3CCCCC3)ccc2N1 [Cilostazol] | 6.57
40 | O=C(Nc1c(Cl)cncc1Cl)c1ccc(OC(F)F)c(OCC2CC2)c1 [Roflumilast] | 16.7
